The source of these data is ChEMBL document CHEMBL4513146, “CO-ADD screening of Karazin Kharkiv National University (Ukraine) compounds”.

One test has as its system Klebsiella pneumoniae. The following applies: Concentration 32 ug.mL-1;; ASSAY_TEST Inhibition of Bacterial Growth; detection method Absorption (OD600); MEDIA CAMHB; plate type 384well; NBS; CORNING #3640; time 18 hr.
Another test concerns Candida albicans. The following applies: Concentration 32 ug.mL-1; ASSAY_TEST Inhibition of Fungal Growth; detection method Absorption (OD530).
The test system of the next test is Cryptococcus neoformans. The following applies: Concentration 32 ug.mL-1; ASSAY_TEST Inhibition of Fungal Growth; detection method Resazurin; Absorption (OD600-OD570); plate type 384well; NBS; CORNING #3640.

Each structure is given as a SMILES string. Entries with a potency or affinity are not part of this list.

The term Inhibition denotes the drop in the measured response relative to a control, in per cent. As for `CCCCn1c(=O)c2sccc2n2c(=O)n(CC(=O)c3ccc(OC)c(OC)c3)nc12`, the Inhibition with Klebsiella pneumoniae is reported as 19.59%; with Candida albicans, -0.04%; in the test with Cryptococcus neoformans it was -27.81%.

As for `O=C(Cn1nc2ccc(C(=O)NCc3ccccc3)cn2c1=O)Nc1ccc(Br)cc1`, the values for the Inhibition in the test on Klebsiella pneumoniae, in the test with Candida albicans and in the test with Cryptococcus neoformans were -0.54%, 2.27% and -19.25%, respectively.

Take `Cc1ccc(-c2ccc3nnc(CCC(=O)NCc4cccc(Br)c4)n3n2)cc1C`: the Inhibition in the test with Klebsiella pneumoniae was -2.24%; in the test on Candida albicans it was 4.88%; in the test on Cryptococcus neoformans, -4.39%.

As to `COc1cccc(NC(=O)Cn2nc3ccc(-c4ccc(Cl)cc4)nn3c2=O)c1`, the Inhibition with Klebsiella pneumoniae is listed as 5.27%; in the test with Candida albicans it was 2.11%; with Cryptococcus neoformans, -14.88%.

In the case of `COc1ccc(-c2cc3c4nn(CC(=O)Nc5ccc(C)cc5C)c(=O)n4ccn3n2)cc1`, the Inhibition is 11.47% with Klebsiella pneumoniae, 2.57% in the test with Candida albicans and -20.53% in the test on Cryptococcus neoformans.

As for `O=C(Cn1nc2ccc(SCc3ccc(Cl)cc3)nn2c1=O)NC1CCCCC1`, the Inhibition in the test on Klebsiella pneumoniae is 3.63%; in the test on Candida albicans, 3.05%; in the test with Cryptococcus neoformans it was -27.33%.

On to `Cc1ccc(NC(=O)Cn2c(=O)c3nnc(C(C)C)n3c3ccccc32)c(C)c1`, for which the Inhibition in the test with Klebsiella pneumoniae is given as 5.02%; in the test on Candida albicans, 1.04%; with Cryptococcus neoformans, -15.61%.

As for `CCOC(=O)c1ccccc1NC(=O)Cn1nc2c3sc(N4CCCC4)nc3ncn2c1=O`, the Inhibition in the test on Klebsiella pneumoniae was 9.28%; with Candida albicans it was 9.32%; with Cryptococcus neoformans it was -6%.

Consider `O=C(Cn1nc2c(N3CCSCC3)nc3ccccc3n2c1=O)Nc1ccc(Br)cc1`, for which the Inhibition in the test with Klebsiella pneumoniae is recorded as 7.3%; in the test on Candida albicans it was 11.24%; with Cryptococcus neoformans, -9.72%.

Regarding `Cc1nnc2ccc(S(=O)(=O)N(Cc3cccc(F)c3)c3ccc(Cl)cc3)cn12`, the Inhibition is 10.33% with Klebsiella pneumoniae, -0.68% in the test on Candida albicans and -10.1% in the test on Cryptococcus neoformans.

Turning to `COc1ccc(NC(=O)Cn2nc3c(Sc4ccccc4)nccn3c2=O)cc1Cl`, the Inhibition in the test on Klebsiella pneumoniae was -2.59%; with Candida albicans, 0.73%; in the test on Cryptococcus neoformans, 2.33%.

Regarding `COc1ccc(-c2cc3c4nn(CC(=O)N5CCCc6ccccc65)c(=O)n4ccn3n2)cc1`, the Inhibition in the test on Klebsiella pneumoniae is reported as 10.34%; in the test with Candida albicans, 3.82%; with Cryptococcus neoformans it was -13.79%.

For `Cc1ccccc1Oc1nccn2c(=O)n(CC(=O)Nc3ccc(F)cc3F)nc12`, the Inhibition is 11.95% in the test with Klebsiella pneumoniae, -0.38% with Candida albicans and -8.47% with Cryptococcus neoformans.

On to `CCc1ccccc1Sc1nccn2c(=O)n(CC(=O)N3CCN(c4ccccc4)CC3)nc12`, for which the results for the Inhibition with Klebsiella pneumoniae, in the test with Candida albicans and in the test on Cryptococcus neoformans were -1.73%, 3.92% and -19.52%, respectively.

`Cc1ccc(Sc2nccn3c(=O)n(CC(=O)Nc4ccc(F)c(Cl)c4)nc23)c(C)c1`: the Inhibition in the test with Klebsiella pneumoniae is given as -6.57%; with Candida albicans, 10.6%; in the test with Cryptococcus neoformans, -11.17%.

Consider `CCC(C)NC(=O)Cn1nc2n(CCC(C)C)c(=O)c3sccc3n2c1=O` (stereo not given), for which the Inhibition in the test with Klebsiella pneumoniae is given as 0.17%; in the test with Candida albicans, -2.39%; with Cryptococcus neoformans, -17.2%.

Regarding `Cc1ccc(NC(=O)Cn2nc3ccc(-c4ccccc4)nn3c2=O)cc1`, the Inhibition is given as 0.91% in the test on Klebsiella pneumoniae, 16.23% in the test on Candida albicans and -12.72% with Cryptococcus neoformans.

With `COc1ccc(NC(=O)Cn2c(=O)c3nnc(C)n3c3ccccc32)cc1Cl`, the Inhibition is on record as 11.31% in the test with Klebsiella pneumoniae, 0.53% in the test on Candida albicans and -20.99% in the test on Cryptococcus neoformans.

With `CSc1cccc(NC(=O)Cn2nc3ccc(C(=O)NCc4ccccc4)cn3c2=O)c1`, the values for the Inhibition with Klebsiella pneumoniae, in the test with Candida albicans and in the test on Cryptococcus neoformans were 7.41%, 7.13% and -20.24%, respectively.

As to `COc1ccc(NC(=O)c2ccc3nn(CC(=O)Nc4cc(Cl)ccc4OC)c(=O)n3c2)cc1`, the figures for the Inhibition in the test on Klebsiella pneumoniae, in the test on Candida albicans and in the test on Cryptococcus neoformans were 1.5%, 2.28% and -8.79%, respectively.

As for `COc1ccccc1-n1ccn2c(SCC(=O)Nc3ccc4c(c3)OCCO4)nnc2c1=O`, the values for the Inhibition in the test with Klebsiella pneumoniae, in the test with Candida albicans and in the test with Cryptococcus neoformans were 16.4%, 6.52% and -7.16%, respectively.

In the case of `NC(=O)CSc1nnc2c(=O)n(-c3ccccc3)ccn12`, the Inhibition in the test with Klebsiella pneumoniae was 15.37%; in the test on Candida albicans it was 2.06%; in the test with Cryptococcus neoformans, -20.31%.

On to `Cc1ccc(NC(=O)Cn2c(=O)c3nnc(C(C)C)n3c3ccccc32)cc1C`, for which the figures for the Inhibition in the test on Klebsiella pneumoniae, with Candida albicans and with Cryptococcus neoformans were 11.54%, 4.79% and -12.38%, respectively.

Regarding `Cc1ccc(NC(=O)Cn2nc3cc(C)nc(Nc4ccc(F)cc4)n3c2=O)cc1`, the results for the Inhibition with Klebsiella pneumoniae, in the test on Candida albicans and in the test on Cryptococcus neoformans were 11.23%, 3.22% and -24.95%, respectively.

As for `COc1cccc(Oc2nccn3c(=O)n(CC(=O)NC4CCCCC4)nc23)c1`, the Inhibition in the test on Klebsiella pneumoniae is 9.68%; in the test on Candida albicans it was -1.29%; in the test with Cryptococcus neoformans it was -8.14%.

Regarding `COc1cc(OC)c(NC(=O)Cn2nc3c(SC4CCCCC4)nccn3c2=O)cc1Cl`, the Inhibition in the test with Klebsiella pneumoniae was 9.62%; with Candida albicans, 7.28%; in the test on Cryptococcus neoformans, -20.84%.

With `CCOC(=O)c1ccccc1NC(=O)Cn1nc2c(Oc3cccc(C)c3C)nccn2c1=O`, the Inhibition in the test with Klebsiella pneumoniae is 7.42%; in the test with Candida albicans, 0.56%; in the test on Cryptococcus neoformans it was -7.85%.

Take `O=C(Cn1nc2c(N3CCOCC3)nccn2c1=O)NCc1ccc(C(F)(F)F)cc1`: the Inhibition in the test with Klebsiella pneumoniae is 3.05%; in the test on Candida albicans, 1.76%; in the test with Cryptococcus neoformans, -5.37%.

As to `COc1ccc(NC(=O)CSc2nc3ccccc3n3c(C(C)C)nnc23)c(OC)c1`, the Inhibition in the test on Klebsiella pneumoniae is 7.3%; in the test with Candida albicans, 2.71%; in the test with Cryptococcus neoformans it was -21.27%.

With `Cc1ccc(NC(=O)Cn2c(=O)c3nnc(C(C)C)n3c3ccccc32)cc1F`, the Inhibition is listed as 13.19% with Klebsiella pneumoniae, 0.6% with Candida albicans and -30.05% with Cryptococcus neoformans.
